# Compound activity from PubChem BioAssay.
# Hits are enriched below; roughly 11% of the tested compounds scored in any of these assays.
# Tau fibril FP: inhibitors of human tau fibril formation; P10636; K18 P301L tau heparin fibrillization, Alexa594 FP, 6 h; Potency, µM (highest dose often 57.7 µM), for the others: at the top dose activity, negative = inhibition, hits mostly inhibitors; hit rate 0.39% among 280,000; AID 1468; note: potency is the fitted concentration of half-maximal effect; nearly all actives have a fitted effect of over 55% in size
# Target sequence (P10636 561-689 P618L limits assumed): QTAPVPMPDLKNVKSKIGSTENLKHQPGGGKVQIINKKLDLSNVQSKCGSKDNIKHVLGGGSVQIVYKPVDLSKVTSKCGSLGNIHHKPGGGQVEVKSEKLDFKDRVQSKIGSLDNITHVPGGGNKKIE
#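 Recombinant K18 P301L […], labeled with Alexa 594 at 0.24 uM over 15 uM unlabeled; heparin inducer 20 uM final; 37 C, 6 hr; FP endpoint.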
# FBPA coupling cs: coupling enzyme interference in Giardia aldolase counter-screen; coupling enzyme system counterscreen, AmpLite Red fluorescence; activity change, negative = inhibition, % at 58.2 µM, hits read low; hit rate 0.67% among 290,000; in the data active = activity change below about -30%
#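 Counterscreen of the coupled detection system alone, without aldolase: glyceraldehyde-3-phosphate coupling enzymes plus AmpLite Red readout. Compounds at 57.5 uM final, 10 min RT preincubation, 20 min RT reaction, fluorescence 525/598 nm.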
# Tau fluor counter: counter-screen for tau fibril formation inhibitors; tau K18 P301L Alexa594 fluorescence, heparin fibrillization; Potency, µM (doses to about 57.7 µM), without a hit: top-dose activity change, negative = decrease; hit rate 0.93% among 280,000; AID 1463; note: potency is the fitted concentration of half-maximal effect; nearly all actives have a fitted effect of over 55% in size
#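 Human K18 P301L tau (15 uM unlabeled plus 0.24 uM Alexa 594-labeled, final) in 100 mM sodium acetate pH 7 was mixed with compound and 20 uM heparin and incubated 6 hr at 37 C.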
# Tau fibril ThT: blocks human tau fibril formation measured by thioflavin T | Potency, µM (titrated, usually from 57.4 µM), inactives show at the top dose activity, negative = inhibition, actives largely listed as inhibitors | recombinant tau K18 P301L (four-repeat tau fragment), heparin-induced fibrillization, ThT fluorescence | hit rate 2.1% among 270,000 | P10636; note: potency is the fitted concentration of half-maximal effect; nearly all actives have a fitted effect of over 55% in size
#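 Heparin-induced (20 uM) aggregation of recombinant human K18 P301L tau, 15 uM unlabeled with 0.24 uM labeled, pH 7 acetate buffer, 6 hr at 37 C with compound. Fibrils quantified by 30 uM ThT fluorescence after 1 hr ambient incubation.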
# Sfp PPTase inh: blocks B. subtilis Sfp PPTase activity | Biochemical Sfp PPTase activity, qHTS | Q9F4F7 | hit rate 3.5% among 310,000 | Potency, µM, for the others: largest response in the series, negative = inhibition, usual class: inhibitors | AID 1490;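 note: the enzyme is Sfp with the accession as filed and its product quenches rhodamine fluorescence; potency is the fitted concentration of half-maximal effect; 0% = enzyme reaction without inhibitor and -100% = no enzyme wells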
#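 Buffer: 50 mM Hepes-Na pH 7.6, 10 mM MgCl2, 0.01% Nonidet P-40, 0.01% BSA. Enzyme 15 nM, pre-exposed to compound 15 min; substrates then added and fluorescence change tracked over 30 min.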
# G9a inh: blocks human histone lysine methyltransferase G9a | G9a H3K9 monomethylation, AlphaScreen, 2 h | Potency, µM (top dose mostly 102 µM), for the others: at the highest dose activity, negative = inhibition, most hits filed as inhibitors | Q96KQ7 | hit rate 8.8% among 350,000; note: potency is the fitted concentration of half-maximal effect; nearly all actives have a fitted effect of over 75% in size
# Target sequence (Q96KQ7 913-1193 limits assumed): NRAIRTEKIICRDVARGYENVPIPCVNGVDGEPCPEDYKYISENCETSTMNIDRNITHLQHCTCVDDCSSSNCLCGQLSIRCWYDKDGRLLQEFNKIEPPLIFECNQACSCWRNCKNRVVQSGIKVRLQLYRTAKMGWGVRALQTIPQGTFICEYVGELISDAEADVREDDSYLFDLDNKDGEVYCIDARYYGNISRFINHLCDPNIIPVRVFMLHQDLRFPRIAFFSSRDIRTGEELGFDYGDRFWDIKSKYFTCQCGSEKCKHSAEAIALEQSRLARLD
#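 Methyltransferase reactions run at room temperature for 2 h (20 nM enzyme, 500 nM biotin-H3K9 peptide, 20 uM SAM) after a 15 min compound preincubation; product detected by AlphaScreen beads and anti-H3K9me1 antibody.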
# * marks the source's active call; other numbers are inactive results; ? = inconclusive; / = no result given; [ ] = another dose, or the depositor's remark. Unless noted, calls come from the whole dose curve; as a rule, active = well fitted curve in the direction sought with a large enough effect; inconclusive = small, poorly fitted or top-dose-only effect, or another doubt; inactive = no such curve, though single readings can be large; an effect the other way counts as inactive or inconclusive. Unless noted, % is set by controls: 0 for no effect and ±100 for the full control effect.
SMILES,Tau fibril FP,FBPA coupling cs,Tau fluor counter,Tau fibril ThT,Sfp PPTase inh,G9a inh
CCn1c(=O)c2c(nc3n2CCCN3c2cccc(C)c2)n(C)c1=O,11.5%,3.7,-10.1%,-8.2%,7.3%,-8.9%
Cc1ccc2c(c1)NC(=O)c1cccnc1N2,9.4%,-0.9,-22.1%,?,11.1%,44.7µM*
CC(OC(=O)CCCN=C1NS(=O)(=O)c2ccccc21)C(=O)Nc1ccc(F)cc1Cl (centres undefined),/,/,/,/,/,-29.8%
CCN(Cc1cccs1)C(=O)CN1C(=O)NC2(CCCc3ccccc32)C1=O (centres undefined),/,/,/,/,/,5.9%[12.7 µM]
CCN1/C(=C2/SC(=S)N(NC(C)=O)C2=O)Sc2ccccc21,/,0.2,/,/,12.4%,/
Cc1ccc(-n2c(C)cc(=O)cc2C)cc1[N+](=O)[O-],/,0.7,/,/,9.0%,?
Cc1ccc(-c2ccc(CCC(=O)O)n2NC(N)=S)cc1,0.8%,1.3,-7.1%,-17.6%,?,?
O=C1NC(=S)S/C1=C\c1coc2ccc(O)cc2c1=O,-1.7%,2.1,-26.2%,1.12µM*,1.9%,44.7µM*
COc1cccc(Cn2c(=O)cnc3cnc(OC)nc32)c1,/,4.0,/,/,8.2%,9.1%[0.501 µM]
COc1ccc(NS(=O)(=O)c2cc(NC(=O)CC3CCCC3)ccc2N2CCOCC2)cc1,-1.8%,-7.8,?,-14.0%,25.1µM*,?
Cc1ccc(N=Nc2c(N)nn(-c3ccccc3)c2N)cc1,-6.2%,-1.9,?,4.47µM*,-11.7%,-50.0%[59 µM]
COc1ccc(N2CCN(C(C)C(=O)N(C)Cc3ccccc3)CC2)cc1 (centres undefined),/,7.9,/,/,8.4%,50.1µM*
COc1ccccc1C(=O)Nc1nnc(S(=O)(=O)N2CCOCC2)s1,/,/,/,/,15.2%,2.2%
C=CCN=c1scc(-c2ccccc2)n1/N=C/c1ccccn1,2.2%,1.5,-28.7%,?,-28.7%,?
COc1ccccc1-n1c(CCC(=O)O)ccc1-c1ccccc1,/,10.9,/,/,8.2%,12.8%
CCOC(=O)C1CCCN(CC(O)COCc2ccc3c(c2)OCO3)C1 (centres undefined),8.1%,-0.9,1.9%,3.6%,-11.7%,11.2µM*
O=C1N=C(N2CCOCC2)S/C1=C/c1ccc(-c2ccccc2Cl)o1,0.9%,0.0,-13.1%,-16.3%,-1.7%,-13.7%[59 µM]
COc1ccc(C2=Nn3c(nnc3-c3ccc(OC)cc3OC)SC2)c(OC)c1,/,1.0,/,/,4.9%,/
CC1CCC/C(=C\Nc2ccccc2C(=O)O)C1=O (centres undefined),-14.5%,-2.9,-11.9%,?,11.2%,44.7µM*
COCCn1c(C)cc(O)c(C(c2ccccc2)N2CCN(CCO)CC2)c1=O (centres undefined),?,/,6.4%,?,/,?
CCC(CC)C(=O)N1CCN(c2ccccc2)CC1,1.1%,0.7,-1.7%,-4.7%,15.9%,79.4µM*
CC(=O)c1ccc(NC(=S)NC(C)c2ccc(Cl)cc2Cl)cc1 (centres undefined),31.6µM*,1.4,14.1µM*[quencher],9.3%,4.2%,5.6%
N#C/C(=C\c1ccc(N2CCCC2)c([N+](=O)[O-])c1)c1nc2ccccc2[nH]1,-4.8%,-7.4,?,2µM*,-35.6%,/
CCOc1ccc(C2C=C(c3ccccc3)Nc3nnnn32)cc1 (centres undefined),-4.3%,0.6,?,?,-28.0%,50.1µM*
O=C(OCc1nnc(-c2ccccc2)o1)c1cc([N+](=O)[O-])ccc1Cl,-4.0%,4.3,-14.3%,-0.2%,?,3.2%
SMILES,Tau fibril FP,FBPA coupling cs,Tau fluor counter,Tau fibril ThT,Sfp PPTase inh,G9a inh
COc1cccc(-c2nc(NCC3CCCO3)c3ccccc3n2)c1O (centres undefined),19.2%,-0.5,20µM*[quencher],?,12.2%,?
CN1CCC(N(C)C(=S)NC(=O)C23CC4CC(CC(C4)C2)C3)CC1,-5.6%,-2.2,-9.7%,-14.1%,-10.9%,39.8µM*
CCCCC/C=C\C/C=C\C/C=C\C/C=C\CCCCCC(=O)NCCCC(=O)O,-10.5%,-1.8,-15.1%,-8.7%,2.3%,/
Cc1ccc2c(CNCCc3ccccc3)c(C(=O)O)n(Cc3ccccc3C)c2c1,0.6%,/,4.1%,6.8%,/,-35.6%[59 µM]
CC(=O)Nc1ccc(NC(=O)Cn2c(=O)n(-c3ccc(C)cc3)c(=O)c3oc4ccccc4c32)cc1,-6.3%,3.0,-20.8%,-1.4%,-2.6%,-1.9%
CCCCn1c(N)c(N(CCOC)C(=O)c2ccc(N3CCCC3=O)cc2)c(=O)[nH]c1=O,/,/,/,/,/,-3.6%[12.7 µM]
COC(=O)c1ccc(-c2ccco2)n1Cc1nc(-c2ccc(OC)c(OC)c2)oc1C,-10.4%,-1.5,3.6%,?,20µM*,?
O=C(CN1CCN(c2ccccn2)CC1)Nc1ccc(F)cc1,4.5%,-3.3,-1.5%,-7.3%,79.4µM*,6.31µM*
N#C/C(=C\c1ccc(-c2ccc(C(=O)O)cc2)o1)C(=O)NCC1CCCO1 (centres undefined),2.1%,2.2,-6.1%,-18.4%,4.4%,10µM*
CCN1/C(=C/c2ccc3cccc(C)c3[n+]2CC)Sc2ccccc21,?,5.3,17.9%,?,8.91µM*,50.1µM*
O=C(CNc1ccc(Oc2ccccc2)cc1)N1CCOCC1,3.0%,0.9,7.2%,0.4%,50.1µM*,?
CN1CCN(C(=O)CSc2ccc(C(F)(F)F)cc2[N+](=O)[O-])CC1,3.1%,1.1,6.7%,7.1%,2.6%,-6.2%[59 µM]
COC(=O)c1ccccc1NC(=O)c1ccc(-c2nc(COc3ccccc3)c(C)o2)cc1,-11.4%,/,-8.3%,-5.1%,/,-26.5%[59 µM]
Cc1cc(C(C)(C)C)ccc1OCCOCCN1CCCC1,6.1%,0.5,2.3%,2.9%,-24.5%,?
COC(=O)c1cc(S(=O)(=O)NCc2cccc(Br)c2)c[nH]1,/,1.3,/,/,12.4%,-12.8%
COC(=O)CSc1nnc(-c2sc3cc(OC)ccc3c2Cl)n1C,7.3%,0.9,6.0%,?,2.7%,6.31µM*
O=C(Nc1ccc2nc(SCCOc3ccccc3Cl)sc2c1)c1cccs1,10µM*,/,?,12.5%,/,6.1%[59 µM]
CCNC(=O)N1c2ccc(OC)cc2C(C)=CC1(C)C,-4.7%,-40.3*,-20.5%,?,-18.4%,50.1µM*
O=C(NCc1cccnc1)c1ccc(-c2cc(Cl)ccc2Cl)o1,9.1%,-3.2,-26.8%,-21.7%,56.2µM*,/
COc1ccc(NC(=O)c2c(NC(=O)COc3ccc(Cl)cc3)sc3c2CCCCC3)cc1,-3.9%,/,-4.1%,?,/,5.3%[59 µM]
CCc1cccc2c1NC1(CCCC1)CC2C (centres undefined),-10.4%,-4.1,-22.4%,?,56.2µM*,?
O=C1C2C3C=CC(C3)C2C(=O)N1c1ccc2ccccc2c1 (centres undefined),/,-0.6,/,/,4.4%,10.1%
